# In paper PMC7862700, “An all-to-all approach to the identification of sequence-specific readers for epigenetic DNA modifications on cytosine”:
# Legend:
# Assay in all cases: DAPPL (digital affinity profiling via proximity ligation, sequencing); 10 mM Tris-HCl pH 7.5, 50 mM NaCl, 1 mM DTT, 4% glycerol, room temperature, 30 min; GST-TFs on glutathione beads, 16-mer random dsDNA library, 0.1% formaldehyde crosslink after washing; high values mean tight binding
# FEV = target: T1, FEV (Homo sapiens, UniProt Q99581 1-238); conditions: protein: recombinant; tags: N-terminal GST; dsDNA, one strand shown
# T1 sequence: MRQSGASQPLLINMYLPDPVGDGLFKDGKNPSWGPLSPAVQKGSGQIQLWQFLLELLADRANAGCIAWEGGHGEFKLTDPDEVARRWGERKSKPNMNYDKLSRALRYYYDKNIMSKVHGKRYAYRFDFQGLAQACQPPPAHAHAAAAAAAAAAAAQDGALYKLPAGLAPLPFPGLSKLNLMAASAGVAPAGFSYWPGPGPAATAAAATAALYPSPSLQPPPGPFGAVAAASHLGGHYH
# How it was run: (§1)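 Binding signal is given per hexamer as its read frequency for a factor divided by its frequency in the tag-only sample. GST-fused human transcription factors were expressed in yeast, captured on glutathione beads, barcoded with DNA and pooled with that sample, then incubated with 200 nmole of a 16-mer random double-stranded DNA library in Tris/NaCl/DTT/glycerol buffer for 30 min at room temperature. The pools were then washed, crosslinked, proximity-ligated, amplified by PCR and sequenced on an Illumina NextSeq500.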
# ETV5 = ETV5 (Homo sapiens, UniProt P41161 1-510); conditions: protein: recombinant; tags: N-terminal GST; dsDNA, one strand shown
# Sequence of ETV5 (P41161 whole entry): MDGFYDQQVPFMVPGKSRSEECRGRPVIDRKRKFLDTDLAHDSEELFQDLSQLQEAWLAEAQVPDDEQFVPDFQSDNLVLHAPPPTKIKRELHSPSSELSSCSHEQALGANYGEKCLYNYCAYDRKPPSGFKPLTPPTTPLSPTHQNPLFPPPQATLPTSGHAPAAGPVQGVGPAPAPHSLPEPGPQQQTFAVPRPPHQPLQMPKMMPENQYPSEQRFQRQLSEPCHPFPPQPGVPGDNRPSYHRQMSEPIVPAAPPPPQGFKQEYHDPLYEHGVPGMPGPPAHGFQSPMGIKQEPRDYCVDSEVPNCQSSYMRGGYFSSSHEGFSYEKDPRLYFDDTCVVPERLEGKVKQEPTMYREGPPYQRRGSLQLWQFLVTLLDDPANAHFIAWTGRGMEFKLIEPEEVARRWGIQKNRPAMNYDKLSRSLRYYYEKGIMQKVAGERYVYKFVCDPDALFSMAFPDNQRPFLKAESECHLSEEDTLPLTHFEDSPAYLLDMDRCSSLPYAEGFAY
# How it was run: as §1
# HSF1 = HSF1 (Homo sapiens, UniProt Q00613 1-529); conditions: protein: recombinant; tags: N-terminal GST; chain copies: 3; dsDNA, one strand shown
# Sequence of HSF1 (Q00613 whole entry): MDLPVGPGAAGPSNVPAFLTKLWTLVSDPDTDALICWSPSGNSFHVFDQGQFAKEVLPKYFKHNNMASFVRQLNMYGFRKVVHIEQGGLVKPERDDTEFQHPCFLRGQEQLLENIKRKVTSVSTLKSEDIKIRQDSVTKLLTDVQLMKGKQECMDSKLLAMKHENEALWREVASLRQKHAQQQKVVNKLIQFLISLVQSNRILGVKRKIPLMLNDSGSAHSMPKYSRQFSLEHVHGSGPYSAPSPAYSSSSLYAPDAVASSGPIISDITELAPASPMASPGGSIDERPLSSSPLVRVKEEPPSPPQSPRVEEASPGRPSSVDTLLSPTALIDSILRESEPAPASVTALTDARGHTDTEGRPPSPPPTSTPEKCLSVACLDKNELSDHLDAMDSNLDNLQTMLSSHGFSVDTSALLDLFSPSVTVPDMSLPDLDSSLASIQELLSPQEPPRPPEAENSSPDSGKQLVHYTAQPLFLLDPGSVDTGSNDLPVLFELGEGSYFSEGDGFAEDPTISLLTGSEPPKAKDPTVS
# How it was run: as §1
# SPIC = target: T2, SPIC (Homo sapiens, UniProt Q8N5J4 1-248); conditions: protein: recombinant; tags: N-terminal GST; dsDNA, one strand shown
# T2 sequence: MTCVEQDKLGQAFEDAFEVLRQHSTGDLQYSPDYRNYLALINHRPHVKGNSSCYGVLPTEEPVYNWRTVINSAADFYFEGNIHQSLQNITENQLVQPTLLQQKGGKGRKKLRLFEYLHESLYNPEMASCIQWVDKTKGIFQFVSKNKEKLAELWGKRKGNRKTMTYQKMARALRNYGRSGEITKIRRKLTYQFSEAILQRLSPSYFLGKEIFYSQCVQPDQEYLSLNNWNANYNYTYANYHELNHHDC
# How it was run: as §1
# ELF4 = ELF4 (Homo sapiens, UniProt Q99607 1-663); conditions: protein: recombinant; tags: N-terminal GST; dsDNA, one strand shown
# Sequence of ELF4 (Q99607 whole entry): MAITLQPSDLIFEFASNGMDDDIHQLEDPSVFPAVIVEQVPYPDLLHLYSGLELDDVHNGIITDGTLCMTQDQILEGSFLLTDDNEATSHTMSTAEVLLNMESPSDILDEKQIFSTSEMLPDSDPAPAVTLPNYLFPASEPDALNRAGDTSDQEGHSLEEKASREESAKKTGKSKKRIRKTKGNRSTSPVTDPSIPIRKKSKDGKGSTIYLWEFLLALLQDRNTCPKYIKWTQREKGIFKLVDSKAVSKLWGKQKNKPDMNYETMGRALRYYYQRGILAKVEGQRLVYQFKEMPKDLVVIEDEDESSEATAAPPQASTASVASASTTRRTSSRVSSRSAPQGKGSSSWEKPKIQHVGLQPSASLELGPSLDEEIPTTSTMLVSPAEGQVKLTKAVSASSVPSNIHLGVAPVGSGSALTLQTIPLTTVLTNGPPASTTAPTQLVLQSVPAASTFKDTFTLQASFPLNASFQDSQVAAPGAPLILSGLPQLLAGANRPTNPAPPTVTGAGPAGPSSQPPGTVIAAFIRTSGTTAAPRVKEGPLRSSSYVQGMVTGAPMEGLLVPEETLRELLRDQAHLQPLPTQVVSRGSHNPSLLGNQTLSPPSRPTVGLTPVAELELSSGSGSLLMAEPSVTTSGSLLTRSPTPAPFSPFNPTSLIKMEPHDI
# How it was run: as §1
# ELK4 = target: T3, ELK4 (Homo sapiens, UniProt P28324-2 1-405); conditions: protein: recombinant; tags: N-terminal GST; dsDNA, one strand shown
# T3 sequence: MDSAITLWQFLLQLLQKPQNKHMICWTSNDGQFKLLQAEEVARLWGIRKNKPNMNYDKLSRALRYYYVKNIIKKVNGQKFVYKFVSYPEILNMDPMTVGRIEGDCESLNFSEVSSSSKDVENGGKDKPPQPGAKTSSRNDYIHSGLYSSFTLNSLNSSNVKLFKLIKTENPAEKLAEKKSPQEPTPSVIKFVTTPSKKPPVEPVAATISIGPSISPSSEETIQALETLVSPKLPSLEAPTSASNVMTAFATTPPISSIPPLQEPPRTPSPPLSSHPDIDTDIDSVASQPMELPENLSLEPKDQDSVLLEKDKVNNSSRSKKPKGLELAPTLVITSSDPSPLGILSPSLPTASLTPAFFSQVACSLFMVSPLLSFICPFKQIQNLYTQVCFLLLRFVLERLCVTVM
# How it was run: as §1
# ETV2 = target: T4, ETV2 (Homo sapiens, UniProt O00321 1-342); conditions: protein: recombinant; tags: N-terminal GST; dsDNA, one strand shown
# T4 sequence: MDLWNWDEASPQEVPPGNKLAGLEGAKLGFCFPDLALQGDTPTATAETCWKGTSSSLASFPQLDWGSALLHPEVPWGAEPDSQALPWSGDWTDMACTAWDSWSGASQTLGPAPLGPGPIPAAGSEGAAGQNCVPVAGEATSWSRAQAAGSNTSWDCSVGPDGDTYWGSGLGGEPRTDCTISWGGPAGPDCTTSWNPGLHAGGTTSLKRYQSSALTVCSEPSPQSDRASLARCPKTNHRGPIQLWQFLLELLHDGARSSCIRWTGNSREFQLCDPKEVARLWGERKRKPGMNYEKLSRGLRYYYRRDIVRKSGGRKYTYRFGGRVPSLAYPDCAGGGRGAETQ
# How it was run: as §1
# ELF3 = target: T5, ELF3 (Homo sapiens, UniProt P78545 1-371); conditions: protein: recombinant; tags: N-terminal GST; dsDNA, one strand shown
# T5 sequence: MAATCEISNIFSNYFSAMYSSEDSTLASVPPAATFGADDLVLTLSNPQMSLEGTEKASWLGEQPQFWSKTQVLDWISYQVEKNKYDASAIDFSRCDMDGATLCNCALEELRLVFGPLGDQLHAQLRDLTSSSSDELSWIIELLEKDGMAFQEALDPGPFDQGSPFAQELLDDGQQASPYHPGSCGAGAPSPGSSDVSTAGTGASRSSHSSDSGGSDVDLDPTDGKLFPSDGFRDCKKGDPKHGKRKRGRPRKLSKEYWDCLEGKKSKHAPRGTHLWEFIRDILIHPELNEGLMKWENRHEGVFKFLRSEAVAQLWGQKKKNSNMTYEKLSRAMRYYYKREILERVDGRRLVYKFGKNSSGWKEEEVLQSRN
# How it was run: as §1
# CRX = CRX (Homo sapiens, UniProt O43186 1-299); conditions: protein: recombinant; tags: N-terminal GST; dsDNA, one strand shown
# Sequence of CRX (O43186 whole entry): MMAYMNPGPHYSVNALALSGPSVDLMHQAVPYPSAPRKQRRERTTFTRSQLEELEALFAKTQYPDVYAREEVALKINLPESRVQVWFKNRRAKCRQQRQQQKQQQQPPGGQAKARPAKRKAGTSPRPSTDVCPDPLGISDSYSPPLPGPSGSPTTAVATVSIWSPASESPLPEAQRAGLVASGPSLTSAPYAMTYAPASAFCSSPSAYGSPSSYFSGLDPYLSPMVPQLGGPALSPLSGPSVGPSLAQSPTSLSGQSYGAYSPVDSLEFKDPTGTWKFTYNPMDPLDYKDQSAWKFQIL
# How it was run: as §1
# ETV1 = ETV1 (Homo sapiens, UniProt P50549 1-477); conditions: protein: recombinant; tags: N-terminal GST; dsDNA, one strand shown
# Sequence of ETV1 (P50549 whole entry): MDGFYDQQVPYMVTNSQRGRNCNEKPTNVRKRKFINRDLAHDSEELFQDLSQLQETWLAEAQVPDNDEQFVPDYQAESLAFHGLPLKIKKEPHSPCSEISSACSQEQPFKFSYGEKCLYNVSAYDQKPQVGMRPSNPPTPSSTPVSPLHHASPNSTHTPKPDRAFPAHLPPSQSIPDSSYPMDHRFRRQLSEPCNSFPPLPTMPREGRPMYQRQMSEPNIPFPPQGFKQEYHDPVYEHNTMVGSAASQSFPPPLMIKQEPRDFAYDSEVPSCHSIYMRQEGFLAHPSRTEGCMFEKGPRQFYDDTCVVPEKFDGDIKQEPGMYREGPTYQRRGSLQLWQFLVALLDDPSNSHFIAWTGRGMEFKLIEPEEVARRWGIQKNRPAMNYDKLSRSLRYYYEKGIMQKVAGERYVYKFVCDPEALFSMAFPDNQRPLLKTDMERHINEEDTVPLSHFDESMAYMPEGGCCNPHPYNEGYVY
# How it was run: as §1
sequence,measurement,setting,value
CACGTA,binding signal,FEV,"1.1 fold enrichment (6-mer frequency, TF over GST control)"
same,binding signal,ETV5,"1.13 fold enrichment (6-mer frequency, TF over GST control)"
same,binding signal,HSF1,"1.05 fold enrichment (6-mer frequency, TF over GST control)"
same,binding signal,SPIC,"1.22 fold enrichment (6-mer frequency, TF over GST control)"
same,binding signal,ELF4,"1.2 fold enrichment (6-mer frequency, TF over GST control)"
same,binding signal,ELK4,"1.23 fold enrichment (6-mer frequency, TF over GST control)"
same,binding signal,ETV2,"1.09 fold enrichment (6-mer frequency, TF over GST control)"
same,binding signal,ELF3,"1.18 fold enrichment (6-mer frequency, TF over GST control)"
same,binding signal,CRX,"1.06 fold enrichment (6-mer frequency, TF over GST control)"
same,binding signal,ETV1,"1.14 fold enrichment (6-mer frequency, TF over GST control)"
